# Positions count from the first letter of the chain named.
# Assays:
# Assay in all cases: PBM; 200 nM protein, PBS
# Conditions in all cases: dsDNA, one strand shown
# [1] = target: SHOX (Homo sapiens, UniProt O15266 103-189)
# [2] = target: T1, VENTX (Homo sapiens, UniProt O95231 78-163, R121Q)
# T1 sequence: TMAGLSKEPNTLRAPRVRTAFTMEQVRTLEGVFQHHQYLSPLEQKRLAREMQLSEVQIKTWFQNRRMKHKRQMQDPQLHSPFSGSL
# [3] = target: T2, VENTX (Homo sapiens, UniProt O95231 78-163)
# T2 sequence: T1 sequence with Q44R
# [4] = target: HOXA7 (Homo sapiens, UniProt P31268 116-202)
# [5] = target: ALX4 (Homo sapiens, UniProt Q9H161 200-286)
# [6] = target: T3, VENTX (Homo sapiens, UniProt O95231 78-163, Y115F)
# T3 sequence: T1 sequence with Y38F, Q44R
# [7] = target: ALX4 (Homo sapiens, UniProt Q9H161 200-286, Q225E)
# [8] = target: SHOX (Homo sapiens, UniProt O15266 103-189, R173C)
# [9] = target: VAX1 (Homo sapiens, UniProt Q5SQQ9 86-172)
# [10] = target: VAX1 (Homo sapiens, UniProt Q5SQQ9 86-172, T142I)
# [11] = target: HOXA7 (Homo sapiens, UniProt P31268 116-202, W177C)
# [12] = target: VAX1 (Homo sapiens, UniProt Q5SQQ9 86-172, K157R)
# [13] = target: T4, NKX2-4 (Homo sapiens, UniProt Q9H2Z4 175-261, P217L)
# T4 sequence: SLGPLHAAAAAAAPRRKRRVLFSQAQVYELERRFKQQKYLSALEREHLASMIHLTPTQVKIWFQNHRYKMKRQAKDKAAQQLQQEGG
# [14] = target: T5, NKX2-4 (Homo sapiens, UniProt Q9H2Z4 175-261, T231S)
# T5 sequence: T4 sequence with L43P, T57S
# [15] = target: T6, NKX2-4 (Homo sapiens, UniProt Q9H2Z4 175-261)
# T6 sequence: T4 sequence with L43P
# [16] = target: ALX1 (Homo sapiens, UniProt Q15699 118-204, L144V)
# [17] = target: ALX3 (Homo sapiens, UniProt O95076 139-225, N203Q)
# [18] = target: ALX1 (Homo sapiens, UniProt Q15699 118-204, L144R)
# [19] = target: ALX3 (Homo sapiens, UniProt O95076 139-225)
# [20] = target: T7, NKX2-4 (Homo sapiens, UniProt Q9H2Z4 175-261, R246Q)
# T7 sequence: T4 sequence with L43P, R72Q
# [21] = target: ALX3 (Homo sapiens, UniProt O95076 139-225, L168Q)
# [22] = target: ALX3 (Homo sapiens, UniProt O95076 139-225, L168V)
# [23] = target: ALX1 (Homo sapiens, UniProt Q15699 118-204)
# [24] = target: ALX3 (Homo sapiens, UniProt O95076 139-225, N203S)
# [25] = target: HOXB6 (Homo sapiens, UniProt P17509 132-218, K202E)
# [26] = target: HOXB6 (Homo sapiens, UniProt P17509 132-218)
# [27] = target: CRX (Homo sapiens, UniProt O43186 26-111)
# [28] = target: CRX (Homo sapiens, UniProt O43186 26-111, E42D)
# [29] = target: CRX (Homo sapiens, UniProt O43186 26-111, R41L)
# [30] = target: T8, SIX6 (Homo sapiens, UniProt O95475 114-200, L167I)
# T8 sequence: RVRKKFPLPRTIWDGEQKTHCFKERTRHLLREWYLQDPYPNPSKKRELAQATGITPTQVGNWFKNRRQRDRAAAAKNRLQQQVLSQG
# [31] = target: T9, SIX6 (Homo sapiens, UniProt O95475 114-200, L143V)
# T9 sequence: T8 sequence with L30V, I54L
# [32] = target: T10, SIX6 (Homo sapiens, UniProt O95475 114-200, H141N)
# T10 sequence: T8 sequence with H28N, I54L
# [33] = target: T11, SIX6 (Homo sapiens, UniProt O95475 114-200, T165P)
# T11 sequence: T8 sequence with T52P, I54L
# [34] = target: T12, SIX6 (Homo sapiens, UniProt O95475 114-200, L167M)
# T12 sequence: T8 sequence with I54M
# [35] = target: T13, SIX6 (Homo sapiens, UniProt O95475 114-200, L143M)
# T13 sequence: T8 sequence with L30M, I54L
# [36] = target: T14, SIX6 (Homo sapiens, UniProt O95475 114-200, L143I)
# T14 sequence: T8 sequence with L30I, I54L
# [37] = target: T15, SIX6 (Homo sapiens, UniProt O95475 114-200, T165G)
# T15 sequence: T8 sequence with T52G, I54L
# [38] = target: HOXA2 (Homo sapiens, UniProt O43364 129-215, R185T)
# [39] = target: T16, SIX6 (Homo sapiens, UniProt O95475 114-200, T139Q)
# T16 sequence: T8 sequence with T26Q, I54L
# [40] = target: MSX2 (Homo sapiens, UniProt P35548 130-214, R199I)
# [41] = target: T17, SIX6 (Homo sapiens, UniProt O95475 114-200, T165A)
# T17 sequence: T8 sequence with T52A, I54L
# [42] = target: HOXA2 (Homo sapiens, UniProt O43364 129-215, R185K)
# [43] = target: MSX2 (Homo sapiens, UniProt P35548 130-214)
# [44] = target: T18, SIX6 (Homo sapiens, UniProt O95475 114-200, L167V)
# T18 sequence: T8 sequence with I54V
# [45] = target: T19, SIX6 (Homo sapiens, UniProt O95475 114-200)
# T19 sequence: T8 sequence with I54L
# [46] = target: T20, SIX6 (Homo sapiens, UniProt O95475 114-200, T165I)
# T20 sequence: T8 sequence with T52I, I54L
# [47] = target: MSX2 (Homo sapiens, UniProt P35548 130-214, F161Y)
# [48] = target: HOXA2 (Homo sapiens, UniProt O43364 129-215, Y150S)
# [49] = target: HOXA2 (Homo sapiens, UniProt O43364 129-215)
# Chain of HOXA2 (Homo sapiens, UniProt O43364 129-215) (O43364 129-215): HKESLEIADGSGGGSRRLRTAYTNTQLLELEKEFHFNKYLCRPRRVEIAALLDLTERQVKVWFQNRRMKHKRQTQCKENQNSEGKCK
# Chain of SHOX (Homo sapiens, UniProt O15266 103-189, R173C) (O15266 103-189 R173C): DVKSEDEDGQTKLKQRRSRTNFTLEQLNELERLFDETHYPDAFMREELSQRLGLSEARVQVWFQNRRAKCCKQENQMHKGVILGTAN
# Chain of SHOX (Homo sapiens, UniProt O15266 103-189) (O15266 103-189): as the sequence (O15266 103-189 R173C) above, with C71R counted along it
# Chain of MSX2 (Homo sapiens, UniProt P35548 130-214, R199I) (P35548 130-214 R199I): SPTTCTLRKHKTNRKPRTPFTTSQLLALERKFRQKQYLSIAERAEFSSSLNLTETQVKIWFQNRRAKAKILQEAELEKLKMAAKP
# Chain of HOXA2 (Homo sapiens, UniProt O43364 129-215, Y150S) (O43364 129-215 Y150S): as the sequence (O43364 129-215) above, with Y22S counted along it
# Chain of HOXA7 (Homo sapiens, UniProt P31268 116-202, W177C) (P31268 116-202 W177C): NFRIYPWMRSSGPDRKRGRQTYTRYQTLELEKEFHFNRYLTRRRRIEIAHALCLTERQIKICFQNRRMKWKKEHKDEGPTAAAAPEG
# Chain of MSX2 (Homo sapiens, UniProt P35548 130-214, F161Y) (P35548 130-214 F161Y): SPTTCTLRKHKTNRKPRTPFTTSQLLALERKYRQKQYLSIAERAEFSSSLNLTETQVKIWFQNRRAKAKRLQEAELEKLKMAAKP
# Chain of VAX1 (Homo sapiens, UniProt Q5SQQ9 86-172, K157R) (Q5SQQ9 86-172 K157R): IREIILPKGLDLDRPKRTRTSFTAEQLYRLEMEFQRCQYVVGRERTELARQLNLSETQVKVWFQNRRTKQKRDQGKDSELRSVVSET
# Chain of VAX1 (Homo sapiens, UniProt Q5SQQ9 86-172) (Q5SQQ9 86-172): as the sequence (Q5SQQ9 86-172 K157R) above, with R72K counted along it
# Chain of ALX1 (Homo sapiens, UniProt Q15699 118-204, L144V) (Q15699 118-204 L144V): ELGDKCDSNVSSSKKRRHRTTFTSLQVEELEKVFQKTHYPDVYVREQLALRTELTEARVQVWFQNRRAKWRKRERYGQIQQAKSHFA
# Chain of HOXB6 (Homo sapiens, UniProt P17509 132-218, K202E) (P17509 132-218 K202E): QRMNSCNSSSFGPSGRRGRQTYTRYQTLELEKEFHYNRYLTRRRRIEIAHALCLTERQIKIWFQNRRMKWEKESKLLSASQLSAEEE
# Chain of HOXB6 (Homo sapiens, UniProt P17509 132-218) (P17509 132-218): as the sequence (P17509 132-218 K202E) above, with E71K counted along it
# Chain of ALX1 (Homo sapiens, UniProt Q15699 118-204) (Q15699 118-204): as the sequence (Q15699 118-204 L144V) above, with V27L counted along it
# Chain of ALX4 (Homo sapiens, UniProt Q9H161 200-286, Q225E) (Q9H161 200-286 Q225E): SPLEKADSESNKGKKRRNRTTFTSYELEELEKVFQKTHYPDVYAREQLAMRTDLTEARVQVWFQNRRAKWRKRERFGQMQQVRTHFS
# Chain of CRX (Homo sapiens, UniProt O43186 26-111, E42D) (O43186 26-111 E42D): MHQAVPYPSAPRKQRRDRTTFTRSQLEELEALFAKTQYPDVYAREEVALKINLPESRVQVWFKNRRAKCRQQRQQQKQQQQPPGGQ
# Chain of MSX2 (Homo sapiens, UniProt P35548 130-214) (P35548 130-214): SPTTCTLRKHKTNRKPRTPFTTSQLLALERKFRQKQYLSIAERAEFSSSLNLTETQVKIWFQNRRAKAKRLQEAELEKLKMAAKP
# Chain of CRX (Homo sapiens, UniProt O43186 26-111) (O43186 26-111): as the sequence (O43186 26-111 E42D) above, with D17E counted along it
# Chain of ALX1 (Homo sapiens, UniProt Q15699 118-204, L144R) (Q15699 118-204 L144R): as the sequence (Q15699 118-204 L144V) above, with V27R counted along it
# Chain of HOXA2 (Homo sapiens, UniProt O43364 129-215, R185T) (O43364 129-215 R185T): as the sequence (O43364 129-215) above, with R57T counted along it
# Chain of ALX3 (Homo sapiens, UniProt O95076 139-225) (O95076 139-225): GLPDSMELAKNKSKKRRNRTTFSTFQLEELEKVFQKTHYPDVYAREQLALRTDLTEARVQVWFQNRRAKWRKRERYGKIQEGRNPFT
# Chain of HOXA7 (Homo sapiens, UniProt P31268 116-202) (P31268 116-202): as the sequence (P31268 116-202 W177C) above, with C62W counted along it
# Chain of ALX3 (Homo sapiens, UniProt O95076 139-225, N203S) (O95076 139-225 N203S): as the sequence (O95076 139-225) above, with N65S counted along it
# Chain of ALX4 (Homo sapiens, UniProt Q9H161 200-286) (Q9H161 200-286): as the sequence (Q9H161 200-286 Q225E) above, with E26Q counted along it
# Chain of HOXA2 (Homo sapiens, UniProt O43364 129-215, R185K) (O43364 129-215 R185K): as the sequence (O43364 129-215) above, with R57K counted along it
# Chain of CRX (Homo sapiens, UniProt O43186 26-111, R41L) (O43186 26-111 R41L): as the sequence (O43186 26-111 E42D) above, with R16L, D17E counted along it
# Chain of ALX3 (Homo sapiens, UniProt O95076 139-225, N203Q) (O95076 139-225 N203Q): as the sequence (O95076 139-225) above, with N65Q counted along it
# Chain of VAX1 (Homo sapiens, UniProt Q5SQQ9 86-172, T142I) (Q5SQQ9 86-172 T142I): as the sequence (Q5SQQ9 86-172 K157R) above, with T57I, R72K counted along it
# Chain of ALX3 (Homo sapiens, UniProt O95076 139-225, L168V) (O95076 139-225 L168V): as the sequence (O95076 139-225) above, with L30V counted along it
# Chain of ALX3 (Homo sapiens, UniProt O95076 139-225, L168Q) (O95076 139-225 L168Q): as the sequence (O95076 139-225) above, with L30Q counted along it
sequence,measurement,setting,value
CCGGTCTC,binding signal,[1],"7.18 upbm affinity estimate (log intensity, higher = more binding, comparable within an allelic series)"
same,binding signal,[2],"8.15 upbm affinity estimate (log intensity, higher = more binding, comparable within an allelic series)"
same,binding signal,[3],"8.23 upbm affinity estimate (log intensity, higher = more binding, comparable within an allelic series)"
same,binding signal,[4],"8.45 upbm affinity estimate (log intensity, higher = more binding, comparable within an allelic series)"
same,binding signal,[5],"8.33 upbm affinity estimate (log intensity, higher = more binding, comparable within an allelic series)"
same,binding signal,[6],"8.1 upbm affinity estimate (log intensity, higher = more binding, comparable within an allelic series)"
same,binding signal,[7],"8.34 upbm affinity estimate (log intensity, higher = more binding, comparable within an allelic series)"
same,binding signal,[8],"7.23 upbm affinity estimate (log intensity, higher = more binding, comparable within an allelic series)"
same,binding signal,[9],"7.31 upbm affinity estimate (log intensity, higher = more binding, comparable within an allelic series)"
same,binding signal,[10],"7.3 upbm affinity estimate (log intensity, higher = more binding, comparable within an allelic series)"
same,binding signal,[11],"8.44 upbm affinity estimate (log intensity, higher = more binding, comparable within an allelic series)"
same,binding signal,[12],"7.04 upbm affinity estimate (log intensity, higher = more binding, comparable within an allelic series)"
GCCGTAGC,binding signal,[1],"6.96 upbm affinity estimate (log intensity, higher = more binding, comparable within an allelic series)"
same,binding signal,[13],"9.17 upbm affinity estimate (log intensity, higher = more binding, comparable within an allelic series)"
same,binding signal,[2],"7.91 upbm affinity estimate (log intensity, higher = more binding, comparable within an allelic series)"
same,binding signal,[3],"7.82 upbm affinity estimate (log intensity, higher = more binding, comparable within an allelic series)"
same,binding signal,[14],"9.15 upbm affinity estimate (log intensity, higher = more binding, comparable within an allelic series)"
same,binding signal,[6],"7.86 upbm affinity estimate (log intensity, higher = more binding, comparable within an allelic series)"
same,binding signal,[15],"9.34 upbm affinity estimate (log intensity, higher = more binding, comparable within an allelic series)"
same,binding signal,[16],"6.19 upbm affinity estimate (log intensity, higher = more binding, comparable within an allelic series)"
same,binding signal,[17],"7.67 upbm affinity estimate (log intensity, higher = more binding, comparable within an allelic series)"
same,binding signal,[8],"7.22 upbm affinity estimate (log intensity, higher = more binding, comparable within an allelic series)"
same,binding signal,[18],"6.26 upbm affinity estimate (log intensity, higher = more binding, comparable within an allelic series)"
same,binding signal,[19],"7.55 upbm affinity estimate (log intensity, higher = more binding, comparable within an allelic series)"
same,binding signal,[20],"9.33 upbm affinity estimate (log intensity, higher = more binding, comparable within an allelic series)"
same,binding signal,[21],"7.74 upbm affinity estimate (log intensity, higher = more binding, comparable within an allelic series)"
same,binding signal,[22],"7.76 upbm affinity estimate (log intensity, higher = more binding, comparable within an allelic series)"
same,binding signal,[23],"6.18 upbm affinity estimate (log intensity, higher = more binding, comparable within an allelic series)"
same,binding signal,[24],"7.68 upbm affinity estimate (log intensity, higher = more binding, comparable within an allelic series)"
GCTCCGAC,binding signal,[1],"7.2 upbm affinity estimate (log intensity, higher = more binding, comparable within an allelic series)"
same,binding signal,[2],"8.1 upbm affinity estimate (log intensity, higher = more binding, comparable within an allelic series)"
same,binding signal,[3],"8.29 upbm affinity estimate (log intensity, higher = more binding, comparable within an allelic series)"
same,binding signal,[6],"8.19 upbm affinity estimate (log intensity, higher = more binding, comparable within an allelic series)"
same,binding signal,[25],"9.12 upbm affinity estimate (log intensity, higher = more binding, comparable within an allelic series)"
same,binding signal,[8],"7.25 upbm affinity estimate (log intensity, higher = more binding, comparable within an allelic series)"
same,binding signal,[26],"9.05 upbm affinity estimate (log intensity, higher = more binding, comparable within an allelic series)"
CAGTCGCG,binding signal,[1],"7 upbm affinity estimate (log intensity, higher = more binding, comparable within an allelic series)"
same,binding signal,[27],"8.23 upbm affinity estimate (log intensity, higher = more binding, comparable within an allelic series)"
same,binding signal,[28],"8.35 upbm affinity estimate (log intensity, higher = more binding, comparable within an allelic series)"
same,binding signal,[8],"7.2 upbm affinity estimate (log intensity, higher = more binding, comparable within an allelic series)"
same,binding signal,[29],"8.3 upbm affinity estimate (log intensity, higher = more binding, comparable within an allelic series)"
GGAGCGGA,binding signal,[1],"7.25 upbm affinity estimate (log intensity, higher = more binding, comparable within an allelic series)"
same,binding signal,[30],"9.19 upbm affinity estimate (log intensity, higher = more binding, comparable within an allelic series)"
same,binding signal,[31],"8.94 upbm affinity estimate (log intensity, higher = more binding, comparable within an allelic series)"
same,binding signal,[32],"9.15 upbm affinity estimate (log intensity, higher = more binding, comparable within an allelic series)"
same,binding signal,[33],"8.85 upbm affinity estimate (log intensity, higher = more binding, comparable within an allelic series)"
same,binding signal,[34],"9.13 upbm affinity estimate (log intensity, higher = more binding, comparable within an allelic series)"
same,binding signal,[35],"9.14 upbm affinity estimate (log intensity, higher = more binding, comparable within an allelic series)"
same,binding signal,[36],"9.05 upbm affinity estimate (log intensity, higher = more binding, comparable within an allelic series)"
same,binding signal,[37],"9.13 upbm affinity estimate (log intensity, higher = more binding, comparable within an allelic series)"
same,binding signal,[38],"7.31 upbm affinity estimate (log intensity, higher = more binding, comparable within an allelic series)"
same,binding signal,[39],"9.15 upbm affinity estimate (log intensity, higher = more binding, comparable within an allelic series)"
same,binding signal,[40],"9.51 upbm affinity estimate (log intensity, higher = more binding, comparable within an allelic series)"
same,binding signal,[41],"9.08 upbm affinity estimate (log intensity, higher = more binding, comparable within an allelic series)"
same,binding signal,[8],"7.2 upbm affinity estimate (log intensity, higher = more binding, comparable within an allelic series)"
same,binding signal,[42],"10.3 upbm affinity estimate (log intensity, higher = more binding, comparable within an allelic series)"
same,binding signal,[43],"9.6 upbm affinity estimate (log intensity, higher = more binding, comparable within an allelic series)"
same,binding signal,[44],"9.14 upbm affinity estimate (log intensity, higher = more binding, comparable within an allelic series)"
same,binding signal,[45],"9.16 upbm affinity estimate (log intensity, higher = more binding, comparable within an allelic series)"
same,binding signal,[46],"9.13 upbm affinity estimate (log intensity, higher = more binding, comparable within an allelic series)"
same,binding signal,[47],"9.62 upbm affinity estimate (log intensity, higher = more binding, comparable within an allelic series)"
same,binding signal,[48],"10.5 upbm affinity estimate (log intensity, higher = more binding, comparable within an allelic series)"
same,binding signal,[49],"7.46 upbm affinity estimate (log intensity, higher = more binding, comparable within an allelic series)"
